About 2,000 (36%) of roughly 5,500 compounds were called active. Not shown: some 18% with an inconclusive outcome. No stated cut-off is given here; in the data, active means normalized growth mostly below about 0.91 (no sharp cut-off); inconclusive means no clear call, values can overlap the other calls; inactive means mostly above about 0.92. This is one part of the list.
Experiment: chemical genetic growth profiling, strain panel (AID 1159580);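 further: tested at 20 µM; growth read once vehicle control cultures reached saturation at 30 °C; 1 = growth at the plate median or of vehicle wells; lower values mean less growth of the strain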
Conditions: growth OD
[1] = S. cerevisiae deletion strains, locus YAL013W, strain DEP1, hits give low values
[2] = S. cerevisiae deletion strains, locus YCL061C, strain MRC1, hits give low values
[3] = S. cerevisiae deletion strains, locus YDR150W, strain NUM1, hits give low values
[4] = S. cerevisiae deletion strains, locus YGR078C, strain PAC10, hits give low values
[5] = S. cerevisiae deletion strains, locus YHR030C, strain SLT2, hits give low values
[6] = S. cerevisiae deletion strains, locus YJL187C, strain SWE1, hits give low values
[7] = S. cerevisiae deletion strains, locus YPL055C, strain LGE1, hits give low values

Measured: normalized growth

O=C(O)c1ccccc1Nc1ccccc1
inactive: [1] 1.01 | S. cerevisiae deletion strains, locus YAL021C, strain ccr4, hits give low values 0.953 | S. cerevisiae deletion strains, locus YAL026C, strain drs2, hits give low values 0.921 | S. cerevisiae deletion strains, locus YAL030W, strain snc1, hits give low values 0.94 | S. cerevisiae deletion strains, locus YAL040C, strain CLN3, hits give low values 1.01 | S. cerevisiae deletion strains, locus YBL061C, strain skt5, hits give low values 0.946 | S. cerevisiae deletion strains, locus YBR009C, strain hhf1, hits give low values 0.992 | S. cerevisiae deletion strains, locus YBR023C, strain chs3, hits give low values 0.951 | S. cerevisiae deletion strains, locus YBR171W, strain sec66, hits give low values 0.894 | S. cerevisiae deletion strains, locus YBR231C, strain swc5, hits give low values 0.966 | S. cerevisiae deletion strains, locus YBR279W, strain paf1, hits give low values 0.964 | S. cerevisiae deletion strains, locus YCL011C, strain gbp2, hits give low values 0.922 | S. cerevisiae deletion strains, locus YCL016C, strain dcc1, hits give low values 0.961 | S. cerevisiae deletion strains, locus YDL005C, strain med2, hits give low values 0.957 | S. cerevisiae deletion strains, locus YDL040C, strain nat1, hits give low values 0.944 | S. cerevisiae deletion strains, locus YDR069C, strain doa4, hits give low values 1.01 | S. cerevisiae deletion strains, locus YDR137W, strain rgp1, hits give low values 0.86 | [3] 0.994 | S. cerevisiae deletion strains, locus YDR159W, strain sac3, hits give low values 0.957 | S. cerevisiae deletion strains, locus YDR195W, strain ref2 1.05 | S. cerevisiae deletion strains, locus YDR297W, strain sur2, hits give low values 0.929 | S. cerevisiae deletion strains, locus YDR334W, strain swr1, hits give low values 0.926 | S. cerevisiae deletion strains, locus YDR335W, strain msn5, hits give low values 0.941 | S. cerevisiae deletion strains, locus YDR363W, strain ESC2, hits give low values 1.01 | S. cerevisiae deletion strains, locus YDR392W, strain spt3, hits give low values 0.852 | S. cerevisiae deletion strains, locus YEL003W, strain gim4, hits give low values 0.924 | S. cerevisiae deletion strains, locus YER002W, strain NOP16, hits give low values 0.941 | S. cerevisiae deletion strains, locus YER015W, strain faa2, hits give low values 0.947 | S. cerevisiae deletion strains, locus YER016W, strain bim1, hits give low values 0.972 | S. cerevisiae deletion strains, locus YER155C, strain BEM2 (second series), hits give low values 0.909 | S. cerevisiae deletion strains, locus YFR010W, strain ubp6, hits give low values 0.989 | S. cerevisiae deletion strains, locus YGL167C, strain pmr1, hits give low values 0.92 | S. cerevisiae deletion strains, locus YGL173C, strain kem1, hits give low values 0.954 | S. cerevisiae deletion strains, locus YGL240W, strain doc1, hits give low values 0.985 | S. cerevisiae deletion strains, locus YGL253W, strain hxk2, hits give low values 0.926 | [4] 0.964 | S. cerevisiae deletion strains, locus YHR013C, strain ard1, hits give low values 0.989 | S. cerevisiae deletion strains, locus YHR027C, strain rpn1, hits give low values 0.938 | S. cerevisiae deletion strains, locus YHR142W, strain chs7, hits give low values 0.908 | S. cerevisiae deletion strains, locus YJL095W, strain BCK1 (second series), hits give low values 0.938 | S. cerevisiae deletion strains, locus YJL164C, strain tpk1, hits give low values 0.957 | S. cerevisiae deletion strains, locus YJL166W, strain qcr8, hits give low values 0.97 | [6] 0.971 | S. cerevisiae deletion strains, locus YKL160W, strain elf1, hits give low values 0.938 | S. cerevisiae deletion strains, locus YLL001W, strain dnm1, hits give low values 0.966 | S. cerevisiae deletion strains, locus YLL026W, hits give low values 0.934 | S. cerevisiae deletion strains, locus YLR027C, strain aat2, hits give low values 0.956 | S. cerevisiae deletion strains, locus YLR221C, strain rsa3, hits give low values 0.962 | S. cerevisiae deletion strains, locus YLR258W, strain gsy2, hits give low values 0.961 | S. cerevisiae deletion strains, locus YLR320W, strain mms22, hits give low values 0.99 | S. cerevisiae deletion strains, locus YLR342W, strain FKS1, hits give low values 0.923 | S. cerevisiae deletion strains, locus YLR357W, strain rsc2, hits give low values 1.03 | S. cerevisiae deletion strains, locus YLR370C, strain arc18, hits give low values 0.945 | S. cerevisiae deletion strains, locus YLR384C, strain iki3, hits give low values 0.934 | S. cerevisiae deletion strains, locus YML120C, strain ndi1, hits give low values 0.963 | S. cerevisiae deletion strains, locus YMR058W, strain fet3, hits give low values 0.935 | S. cerevisiae deletion strains, locus YMR125W, strain sto1, hits give low values 0.988 | S. cerevisiae deletion strains, locus YMR205C, strain PFK2, hits give low values 1 | S. cerevisiae deletion strains, locus YMR231W, strain pep5, hits give low values 0.933 | S. cerevisiae deletion strains, locus YNL071W, strain lat1, hits give low values 0.929 | S. cerevisiae deletion strains, locus YNL128W, strain TEP1, hits give low values 0.973 | S. cerevisiae deletion strains, locus YNL175C, strain NOP13, hits give low values 0.935 | S. cerevisiae deletion strains, locus YNL197C, strain WHI3, hits give low values 0.927 | S. cerevisiae deletion strains, locus YNL209W, strain ssb2, hits give low values 0.949 | S. cerevisiae deletion strains, locus YNL224C, strain SQS1, hits give low values 0.94 | S. cerevisiae deletion strains, locus YNL248C, strain rpa49, hits give low values 0.99 | S. cerevisiae deletion strains, locus YNR049C, strain mso1, hits give low values 0.922 | S. cerevisiae deletion strains, locus YOR001W, strain rrp6, hits give low values 0.951 | S. cerevisiae deletion strains, locus YOR070C, strain gyp1, hits give low values 0.945 | S. cerevisiae deletion strains, locus YOR080W, strain dia2, hits give low values 0.959 | S. cerevisiae deletion strains, locus YOR083W, strain WHI5 (second series), hits give low values 0.982 | S. cerevisiae deletion strains, locus YOR083W, strain WHI5, hits give low values 0.929 | S. cerevisiae deletion strains, locus YOR106W, strain vam3, hits give low values 0.956 | S. cerevisiae deletion strains, locus YOR265W, strain rbl2, hits give low values 0.941 | S. cerevisiae deletion strains, locus YOR270C, strain vph1, hits give low values 0.97 | S. cerevisiae deletion strains, locus YOR290C, strain snf2, hits give low values 0.934 | S. cerevisiae deletion strains, locus YPL051W, strain arl3, hits give low values 0.933 | [7] 1.01 | S. cerevisiae deletion strains, locus YPL078C, strain atp4, hits give low values 0.914 | S. cerevisiae deletion strains, locus YPL106C, strain sse1, hits give low values 1.01
active: [2] 0.892 | S. cerevisiae deletion strains, locus YCL069W, strain vba3, hits give low values 0.907 | S. cerevisiae deletion strains, locus YCR088W, strain abp1, hits give low values 0.907 | S. cerevisiae deletion strains, locus YDR001C, strain nth1, hits give low values 0.892 | S. cerevisiae deletion strains, locus YEL037C, strain rad23, hits give low values 0.913 | S. cerevisiae deletion strains, locus YEL061C, strain CIN8 (second series), hits give low values 0.899 | S. cerevisiae deletion strains, locus YER111C, strain swi4, hits give low values 0.908 | S. cerevisiae deletion strains, locus YGL227W, strain vid30, hits give low values 0.909 | [5] 0.482 | S. cerevisiae deletion strains, locus YHR079C, strain IRE1, hits give low values 0.395 | S. cerevisiae deletion strains, locus YJL092W, strain hpr5, hits give low values 0.893 | S. cerevisiae deletion strains, locus YJL095W, strain BCK1, hits give low values 0.502 | S. cerevisiae deletion strains, locus YJL115W, strain asf1, hits give low values 0.901 | S. cerevisiae deletion strains, locus YJL129C, strain trk1, hits give low values 0.847 | S. cerevisiae deletion strains, locus YJL154C, strain vps35, hits give low values 0.894 | S. cerevisiae deletion strains, locus YJR066W, strain TOR1, hits give low values 0.392 | S. cerevisiae deletion strains, locus YKR026C, strain gcn3, hits give low values 0.903 | S. cerevisiae deletion strains, locus YKR091W, strain srl3, hits give low values 0.927 | S. cerevisiae deletion strains, locus YLL041C, strain sdh2, hits give low values 0.925 | S. cerevisiae deletion strains, locus YLR113W, strain HOG1, hits give low values 0.291 | S. cerevisiae deletion strains, locus YLR262C, strain YPT6 (second series), hits give low values 0.832 | S. cerevisiae deletion strains, locus YMR129W, hits give low values 0.889 | S. cerevisiae deletion strains, locus YNL183C, strain NPR1, hits give low values 0.367 | S. cerevisiae deletion strains, locus YNL322C, strain KRE1 (second series), hits give low values 0.871 | S. cerevisiae deletion strains, locus YOR231W, strain MKK1, hits give low values 0.413 | S. cerevisiae deletion strains, locus YPL240C, strain hsp82, hits give low values 0.924 | S. cerevisiae deletion strains, locus YPL256C, strain CLN2, hits give low values 0.36

O=C(COC(=O)c1ccccc1Nc1ccccc1)c1ccc(Cl)cc1
inactive: [1] 0.978 | S. cerevisiae deletion strains, locus YBR229C, strain ROT2, hits give low values 0.99 | [2] 0.993 | S. cerevisiae deletion strains, locus YDL101C, strain DUN1, hits give low values 0.986 | [3] 0.9 | S. cerevisiae deletion strains, locus YEL061C, strain CIN8, hits give low values 0.993 | [4] 0.982 | S. cerevisiae deletion strains, locus YGR229C, strain SMI1, hits give low values 0.98 | [5] 1.01 | S. cerevisiae deletion strains, locus YHR087W, strain rtc3, hits give low values 0.974 | [6] 0.997 | S. cerevisiae deletion strains, locus YJR043C, strain POL32, hits give low values 0.98 | S. cerevisiae deletion strains, locus YJR075W, strain HOC1, hits give low values 1 | S. cerevisiae deletion strains, locus YKL190W, strain CNB1, hits give low values 0.988 | S. cerevisiae deletion strains, locus YLR039C, strain RIC1, hits give low values 0.944 | S. cerevisiae deletion strains, locus YLR058C, strain SHM2 (second series), hits give low values 0.992 | S. cerevisiae deletion strains, locus YLR085C, strain ARP6, hits give low values 1.02 | S. cerevisiae deletion strains, locus YLR262C, strain YPT6, hits give low values 0.987 | S. cerevisiae deletion strains, locus YML094W, strain GIM5, hits give low values 0.956 | S. cerevisiae deletion strains, locus YMR219W, strain ESC1, hits give low values 0.988 | S. cerevisiae deletion strains, locus YMR263W, strain SAP30, hits give low values 0.927 | S. cerevisiae deletion strains, locus YMR307W, strain GAS1, hits give low values 0.987 | S. cerevisiae deletion strains, locus YNL153C, strain GIM3, hits give low values 0.993 | S. cerevisiae deletion strains, locus YNL298W, strain CLA4 (second series), hits give low values 1 | S. cerevisiae deletion strains, locus YNL322C, strain KRE1, hits give low values 0.966 | S. cerevisiae deletion strains, locus YNR030W, strain Alg12, hits give low values 0.99 | S. cerevisiae deletion strains, locus YOL006C, strain TOP1, hits give low values 0.964 | [7] 0.921 | S. cerevisiae deletion strains, locus YPL241C, strain CIN2, hits give low values 0.9 | S. cerevisiae deletion strains, locus YPR135W, strain CTF4, hits give low values 1.01 | S. cerevisiae strains, strain wild type, hits give low values 0.985

Reference: PubChem BioAssay AID1159580 (chemical genetic matrix, 2015)
